According to PubChem BioAssay AID463173 (ICCB-Longwood Screening Facility, Harvard Medical School, 2010):
Hit rate of the full screen: of about 52,000 compounds, about 4,300 (8.3%) were called active. The sample holds actives, similar compounds and a random draw of the others, so the mix is not that of the screen. No stated cut-off is given here; in the data, active means survival mostly below about 52% (no sharp cut-off); inactive means mostly above about 56%.

Test system: DeltatarO mutant
Experiment: growth inhibition of S. aureus wild type versus tarO mutant, primary screen, teichoic acid synthesis inhibitors, RN4220, OD600 (AID 463173)
Details: OD600, 18 h, stronger effect = lower value, screened at 18.75 µg/mL (by protocol)

Structure (SMILES)	survival
CCC(=O)N1CCc2cc(Br)cc(S(=O)(=O)CCC(=O)NCCc3ccccc3Cl)c21	72% (inactive)
O=C(c1cnc(N2CCCCC2)c2ccccc12)N1CCN(c2ccccc2F)CC1	75% (inactive)
COc1ccccc1NC(=O)C1=C(C)Nc2nc(SCc3ccccc3Cl)nn2C1c1ccccn1 (stereo not given)	171% (inactive)
CCN(C(=O)c1cc2c(=O)n(CC)c3ccccc3c2s1)c1cccc(C(F)(F)F)c1	72% (inactive)
CC1CCc2nc3ncn(Cc4ccccc4F)c(=O)c3cc2C1 (stereo not given)	66% (inactive)
CCCOc1ccc(C2C(=O)N(C3CCC(C)CC3)CC(=O)N2CCC2=CCCCC2)cc1OC (stereo not given)	80% (inactive)
O=C(Oc1c(Cl)cc(Cl)c2cccnc12)N1CCCCCC1	112% (inactive)
CC(=O)c1ccc(NC(=O)CCCSc2nc(-c3ccco3)cc(C(F)(F)F)n2)cc1	98% (inactive)
Cc1ccc(CNC(=O)C(NS(=O)(=O)c2cccs2)C(C)C)cc1 (stereo not given)	61% (inactive)
CSc1nc2sc3c(c2c(=O)n1-c1ccccc1)CCC(C(C)(C)C)C3 (stereo not given)	18% (active)
CCOc1ccc(OCC)c(NC(=O)C2CCCN(S(=O)(=O)c3ccc(C)cc3)C2)c1 (stereo not given)	60% (inactive)
O=C(NCc1ccc(Cl)cc1)c1ccc2oc(=O)n(Cc3ccccc3)c2c1	109% (inactive)
CCn1c(NCc2ccccc2)nc2ccccc21	95% (inactive)
O=C(NCCc1ccccc1)c1cc(Sc2ccc(F)cc2F)nc2ccccc12	98% (inactive)
CCc1ccc(OC(C)C(=O)N2CCC(c3nc4ccccc4o3)CC2)cc1 (stereo not given)	85% (inactive)
COc1ccc(CN2C(=O)C(NC(=O)c3ccccc3OC)(C(F)(F)F)N=C2c2ccccc2)cc1 (stereo not given)	87% (inactive)
O=C(O)c1ccc(-n2c(/C=C\c3ccc(O)cc3)nc3ccccc3c2=O)cc1	58% (active)
CCCCC(=O)N1c2ccccc2C(C)(c2ccccc2)CC1(C)C (stereo not given)	-3% (active)
Cc1ccc(-n2ncc(C(=O)NCc3ccccn3)c2C2CCN(C(=O)OC(C)(C)C)CC2)cc1C	102% (inactive)
Cc1ccc(CNC(=O)c2cc3c(=O)n4cccc(C)c4nc3s2)cc1	54% (active)
Cc1ccc2onc(CC(=O)N3CCN(c4ccccc4F)CC3)c2c1	71% (inactive)
CCC(=O)N1CCc2cc(Br)cc(S(=O)(=O)CCC(=O)NCCc3ccc(Cl)cc3)c21	70% (inactive)
CC1CCN(S(=O)(=O)c2ccccc2)CC1	104% (inactive)
COc1ccc(/C=C/C(=O)Nc2ccc3nc(N4CCC(C)CC4)cc(C)c3c2)cc1OC	51% (inactive)
CCCOc1ccc(NC(=O)CC2C(=O)N(c3ccc(C)cc3)C(=O)N2C2CCCC2)cc1 (stereo not given)	67% (inactive)
